The record followed here is PubChem BioAssay (EPA / NIEHS).

The source made the active and inactive calls. Rule for the calls: active = hit-call score of the fitted dose curve at least 0.9, where 1 is the maximum; inactive = score below 0.9.

Read-out in this test: Interferon-gamma inducible Protein 10 (IP10), CXCL10 (gene 3627)
The test is described as follows: BSK_hDFCGF_IP10: BioMAP Diversity Plus: hDFCGF Assay for Interferon-gamma inducible Protein 10 (IP10) Biomarker Activity (AID 2283053). The conditions noted are these: primary human foreskin fibroblasts; actives raise or lower the signal. The protocol:
BSK_hDFCGF is a cell-based, multiplexed-readout assay that uses foreskin fibroblast, a human skin primary cell, with measurements taken at 24 hours after chemical dosing in a 96-well plate.BSK_hDFCGF_IP10 is an assay component measured in the BSK_hDFCGF assay. It measures IP-10 antibody related to regulation of gene expression using ELISA technology.Data from the assay component BSK_hDFCGF_IP10 was analyzed into 1 assay endpoint. This assay endpoint, BSK_hDFCGF_IP10, was analyzed with bidirectional fitting relative to DMSO as the negative control and baseline of activity. Using a type of binding reporter, gain or loss-of-signal activity can be used to understand changes in the signaling as they relate to the gene CXCL10. Furthermore, this assay endpoint can be referred to as a primary readout, because this assay has produced multiple assay endpoints where this one serves a signaling function. To generalize the intended target to other relatable targets, this assay endpoint is annotated to the cytokine intended target family, where the subfamily is chemotactic factor.
The levels of cell surface (or secreted, indicated by the prefix "s") biomarker endpoints were measured by ELISA. Overt cytotoxicity to cells in confluent adherent cultures (all systems other than the BT system) was assessed by measuring total protein levels using sulforhodamine B (SRB) staining in parallel cultures at the time of biomarker measurements, indicated as SRB endpoints. For proliferation assays for adherent cell types, individual cell types are cultured at sub-confluence and relative cell numbers quantified by SRB staining at time points optimized for each system (48 h: 3C and CASM3C systems; 72 h: BT and HDF3CGF systems; 96 h: SAg system). SRB was performed by staining cells with 0.1% SRB after fixation with 10% TCA and reading wells at 560 nm.Viability and proliferation of PBMC (T cells) was quantified by Alamar Blue reduction for the SAg and BT systems. For PBMC viability (referred to as PBMC Cytotoxicity within the assay endpoint names), cells were plated (75,000/well in a 96-well plate) and then chemical samples added for 1 h before addition of activators, SEB and TSST-1 (20 ng/mL final concentration each). Cells were incubated for 90 h. Then, Alamar Blue (20 uL/well) (Invitrogen, Cat DAL1100) was added for 6 h, and the plates were read with a fluorescence microplate reader at 546/580 nm (excitation/emission). For PBMC proliferation, cells were plated and activated as above but incubated for only 16 h prior to addition of Alamar Blue. Plates were read after 6 h.
For the compound `CC1(C)CC(N=C=O)CC(C)(CN=C=O)C1` (stereo not given), the result was inactive. Consider `Oc1ccc2ccccc2c1N=Nc1ccccc1`, for which the result was inactive. With `CC(C)c1ccc(C(=O)N=C(N)N)cc1S(C)(=O)=O`, the result was inactive.

Usually AC50 stands for the concentration giving half of the maximal activity seen. For `CCOc1ccc2c(c1)C(C)=CC(C)(C)N2`, the AC50 is 20 µM (active). In the case of `CC(CO)OC(C)CO` (stereo not given) (tested in a mixture with another compound), the outcome was inactive. For `CC1(C)NC(=O)NC1=O`, the outcome was inactive.

For `COc1cc(C=O)ccc1O`, the result was inactive. On to `CC(=O)Oc1ccccc1C(=O)O`, for which the outcome was inactive.

Regarding `COc1ccc(S(=O)(=O)N2C(=O)[C@@](c3ccccc3OC)(N3C[C@H](O)C[C@H]3C(=O)N(C)C)c3cc(Cl)ccc32)c(OC)c1`, the outcome was inactive. Still for that read-out and setting: then `CCCCCCC(=O)OCC`, with “inactive”; and `Cc1ccc(C)c(C)c1`, with “inactive”. For `c1cc(-c2ccncc2)ccn1`, the result was inactive. On the same count and under the same terms, the result for `Nc1nc(N)c2nc(CNc3ccc(C(=O)N[C@@H](CCC(=O)O)C(=O)O)cc3)cnc2n1` reads “inactive”; that for `Cc1ccc(Cl)cc1`, “inactive”.

As to `Nc1ccc2c(c1)C(=O)c1ccccc1C2=O`, the outcome was inactive.

Take `O=C(O)CCCCC(=O)O`: the result was inactive. For `CN1CCN(Cc2cc(-c3ccc4[nH]c(=O)oc4c3)co2)[C@@H](c2ccc(F)cc2)C1`, the outcome was inactive.

`Nc1ccc(S(=O)(=O)c2ccc(N)cc2)cc1`: the result was inactive.

With `CCCCCCCCCCCCCO`, the AC50 was 13.2 µM (active). `Cc1nc(C)nc(N2C[C@@H](C)N(c3ccnc([C@@H](C)O)n3)[C@@H](C)C2)n1`: the result was inactive. Regarding `C1CCC(SSC2CCCCC2)CC1`, the AC50 is 30.4 µM (active).

As to `CCCCCC(=O)O`, the result was inactive. Still for that read-out and setting: the result for `NCCO` reads “inactive”.

For `CCCCCCCCCCO`, the outcome was inactive. As for `COc1cc(-c2nc(NC(=O)c3cc4cc(C)cc(C)c4n3CC(=O)O)sc2CCC2CCCCC2)c(OC)cc1Cl`, the AC50 was 0.46 µM (active). On to `COc1ccc2c(c1)c(CC(=O)O)c(C)n2C(=O)c1ccc(Cl)cc1`, for which the result was inactive. As for `CC=Cc1ccc(O)c(OC)c1`, the outcome was inactive. Still for that read-out and setting: then `Cc1nc(-c2ccc3c(c2)CCN(CCC2CCC(NC(=O)/C=C/c4ccc(F)cc4)CC2)CC3)no1` (stereo not given), with “inactive”.

In the case of `CCCCCCCCCCCCCCCC`, the outcome was inactive. For the compound `CNCc1cc(F)ccc1Oc1ccc(Cl)c(Cl)c1`, the outcome was inactive. For `COCCOC[C@H](CC1(C(=O)NC2CCC(C(=O)O)CC2)CCCC1)C(=O)Oc1ccc2c(c1)CCC2` (stereo not given in full), the outcome was inactive. On the same count and under the same terms, then `NC(=O)Cn1c(=O)cc(CCN2CCN(c3nccc4sccc34)CC2)c2ccc(F)cc21`, with “inactive”. With `CCCCCCCCCCCC(=O)OC`, the result was inactive. With `OC[C@@H](O)[C@@H](O)[C@H](O)[C@H](O)CO`, the outcome was inactive. In the case of `Cc1cccc(C)c1O`, the outcome was inactive. Consider `CC1=C(/C=C/C(C)=C/C=C/C(C)=C/CO)C(C)(C)CCC1`, for which the AC50 was 27.4 µM (active). Take `CCCCN(CCCC)CCCC`: the result was inactive.

For `Cc1ccccc1Cl`, the result was inactive. Regarding `C[C@]12C=CC(=O)C=C1CC[C@@H]1[C@@H]2C(=O)C[C@@]2(C)[C@H]1CC[C@]2(O)C(=O)CO`, the outcome was inactive. For the compound `Nc1ccccc1N`, the outcome was inactive.
